The values below come from PubChem BioAssay (NCATS).

Records with an inconclusive call do not appear. Where a call stands in place of a potency, no number is given. Active and inactive are the calls of the source. Calls follow the shape of the dose curve; as a rule, active = well fitted curve in the direction sought with a large enough effect; inconclusive = small, poorly fitted or top-dose-only effect, or another doubt; inactive = no such curve, though single readings can be large; an effect the other way counts as inactive or inconclusive.

The target in assay [1] is Aldehyde dehydrogenase, mitochondrial (Homo sapiens) (UniProt P05091). The assay can be described thus: qHTS for Inhibitors of the Aldehyde Dehydrogenase Family (ALDH2) Primary screen (AID 2061308). Also: nearly all actives have a fitted effect of over 55% in size.
The target of assay [2] is Retinaldehyde dehydrogenase 3 (Homo sapiens) (UniProt P47895). Kind of assay: qHTS for Inhibitors of the Aldehyde Dehydrogenase Family (ALDH1A3) Primary screen (AID 2061315). On the technique in general: In qHTS, concentration-response curves come from the screen itself.

`CCC(CC)C(=O)OC12C(OC(=O)C(C)C)C(C)C3(O)C(C=C(CO)CC4(O)C(=O)C(C)=CC43)C1C2(C)C` (centres undefined): the Potency entry in assay [1] and in assay [2] was “inactive” in each case.

For `Cc1ccc(NS(=O)(=O)c2ccc(N3CCCC3=O)cc2)cc1C`, the Potency result in assay [1] and in assay [2] was “inactive” in each case.

As for `Cc1ccc(OCCn2c(CCNC(=O)c3cccc4ccccc34)nc3ccccc32)cc1`, the Potency entry in assay [1] and in assay [2] was “inactive” in each case.

For the compound `O=c1[nH]ccc2nc(-c3ccc(CN4CCC(c5nc(-c6ccccn6)n[nH]5)CC4)cc3)c(-c3ccccc3)cc12`, the Potency result in assay [1] and in assay [2] was “inactive” in each case.

Take `Cc1nc(C(C)N(C)c2ncnc3ccc(-c4ccc5c(c4)OCO5)cc23)cs1` (centres undefined): the Potency result in assay [1] and in assay [2] was “inactive” each time.

For the compound `C[C@H]1CN(S(=O)(=O)c2ccc3c(c2)OCCO3)CCN1S(=O)(=O)c1c(F)cccc1F`, the Potency entry in assay [1] and in assay [2] was “inactive” each time.

As for `CN1CCN(Cc2cc(COCc3ccccc3)c3cccnc3c2O)CC1`, the Potency entry in assay [1] and in assay [2] was “inactive” in each case.

`COc1ccc2oc(NC3=NC(c4[nH]ncc4Cl)C4=C(CCCC4=O)N3)nc2c1` (centres undefined): the Potency result in assay [1] and in assay [2] was “inactive” throughout.

As to `CC(=O)Nc1sc2c(c1C(=O)c1ccccc1)CCN(C(C)C)C2`, the Potency result in assay [1] and in assay [2] was “inactive” in each case.

Turning to `Cc1cccc(-c2ccc3ncnc(NCc4cccs4)c3c2)c1`, the Potency entry in assay [1] and in assay [2] was “inactive” each time.

Regarding `O=[S+]([O-])(c1ccc(-c2ccccc2)cc1)N1CCN([S+](=O)([O-])c2ccc3c(c2)OCCO3)CC1`, the Potency result in assay [1] and in assay [2] was “inactive” in each case.

Regarding `CC(C)(C)OC(=O)N[C@@H](Cc1ccc(O[S+](=O)([O-])c2cccc3cnccc23)cc1)C(=O)Nc1ccc(-c2ccccc2)cc1`, the Potency result in assay [1] and in assay [2] was “inactive” each time.

With `Cc1ccc(-c2cc(C(=O)Nc3ccc(-c4nn[nH]n4)cc3)c3ccccc3n2)cc1C`, the Potency result in assay [1] and in assay [2] was “inactive” each time.

For the compound `O=C(NCCc1nc2ccccc2n1CCOc1ccccc1[N+](=O)[O-])C1CCCCC1`, the Potency entry in assay [1] and in assay [2] was “inactive” in each case.

With `Cc1cc(NC(=O)Nc2cccc(-c3ccncc3)n2)ccc1Cl`, the Potency entry in assay [1] and in assay [2] was “inactive” each time.

`Cc1ccccc1-c1ccc(=O)n(CC(=O)NCCc2ccccc2)n1`: the Potency entry in assay [1] and in assay [2] was “inactive” each time.

As to `c1cc(NC2CCNCC2)nc(-c2cnc3ccccn23)c1`, the Potency result in assay [1] and in assay [2] was “inactive” in each case.

As to `Cc1cc(C)nc(NC(=S)N2CCN(c3ccc(F)c(F)c3)CC2)c1`, the Potency entry in assay [1] and in assay [2] was “inactive” each time.

In the case of `O=C1c2ccccc2NC(c2ccccc2O)N1Cc1ccccc1` (centres undefined), the Potency entry in assay [1] and in assay [2] was “inactive” each time.

On to `Cc1cc(-c2nnc3n2CCCCC3)c(C)n1-c1ccccc1`, for which the Potency result in assay [1] and in assay [2] was “inactive” each time.

Regarding `O=C(Nc1ccc(-c2nc3ccccc3[nH]2)cc1)c1ccc2c(c1)OCCO2`, the Potency result in assay [1] and in assay [2] was “inactive” each time.

As for `O=C(Nc1ccc(-c2nc3ccccc3[nH]2)cc1)c1ccc2n[nH]nc2c1`, the Potency result in assay [1] and in assay [2] was “inactive” in each case.

For `C/C=C/c1ccc2c(c1)[C@@H](C)[C@H](c1ccc(O)cc1)O2`, the Potency entry in assay [1] and in assay [2] was “inactive” throughout.

For `CCCCn1cnc2cc(C(=O)N3CCCCC3)ccc21`, the Potency result in assay [1] and in assay [2] was “inactive” in each case.

Regarding `COc1cccc(-c2nnc3n2N=C(c2cc(OC)ccc2OC)CS3)c1`, the Potency entry in assay [1] and in assay [2] was “inactive” in each case.

In the case of `CCCn1c(-c2ccc(F)cc2)nc2c(N3CCN(C)CC3)nc(C)nc21`, the Potency result in assay [1] and in assay [2] was “inactive” each time.

In the case of `Cc1ccc(Cl)cc1NC(=O)c1nc[nH]c1C(=O)Nc1nc2ccccc2[nH]1`, the Potency entry in assay [1] and in assay [2] was “inactive” each time.

For `Cc1ccc(C)n1-c1cccc(-c2nn[nH]n2)c1`, the Potency result in assay [1] and in assay [2] was “inactive” each time.

Regarding `COCCNc1cc2c(cc1[S+](=O)([O-])Nc1ccc(C)c(C)c1)CCC(=O)N2`, the Potency result in assay [1] and in assay [2] was “inactive” in each case.

With `CCC1CCC(C(=O)Nc2ccc(S(=O)(=O)Nc3nccs3)cc2)CC1` (centres undefined), the Potency entry in assay [1] and in assay [2] was “inactive” throughout.

Regarding `COc1cccc(-c2ccc(-c3nc4ccccc4c(=O)[nH]3)o2)c1`, the Potency result in assay [1] and in assay [2] was “inactive” in each case.

As to `COc1cc(O)c(C(CC(=O)N2CCC(Cc3ccccc3)CC2)c2ccc3c(c2)OCO3)c(OC)c1` (centres undefined), the Potency result in assay [1] and in assay [2] was “inactive” in each case.

Consider `Clc1ccccc1-c1nc(NCc2ccc(-c3cccnc3)cc2)c2ccccc2n1`, for which the Potency result in assay [1] and in assay [2] was “inactive” each time.

As for `CC(=O)c1ccc(-c2csc(N3CCC(C(N)=O)CC3)n2)cc1`, the Potency entry in assay [1] and in assay [2] was “inactive” each time.

Turning to `O=C(CNC(=O)c1ccc2cc[nH]c2c1)OC(C(=O)Nc1cc(C(F)(F)F)ccc1Cl)c1ccccc1` (centres undefined), the Potency result in assay [1] and in assay [2] was “inactive” throughout.

As to `COc1cc(F)c(S(=O)(=O)N2CCCN(S(=O)(=O)c3cccc(NC(C)=O)c3)CC2)c(F)c1`, the Potency entry in assay [1] and in assay [2] was “inactive” each time.

Take `Cc1ccc(OCCn2c(CCNC(=O)C(C)(C)C)nc3ccccc32)cc1`: the Potency entry in assay [1] and in assay [2] was “inactive” throughout.

`COc1cc(O)c(C(CC(=O)N2CCCC(C(F)(F)F)C2)c2ccc3c(c2)OCO3)c(OC)c1` (centres undefined): the Potency entry in assay [1] and in assay [2] was “inactive” throughout.

Turning to `Cc1ccc(OCCn2c(CCNC(=O)c3c(F)cccc3F)nc3ccccc32)cc1`, the Potency result in assay [1] and in assay [2] was “inactive” in each case.

`Cc1cc(-c2ccccc2)nc2c(C(=O)Nc3ccc4c(c3)CCC4)cnn12`: the Potency entry in assay [1] and in assay [2] was “inactive” in each case.

On to `O=[S+]([O-])(Nc1ccc(N2CCNCC2)cc1)c1ccc(NCc2ccc(Br)cc2O)cc1`, for which the Potency result in assay [1] and in assay [2] was “inactive” throughout.

On to `c1ccc(CNCc2nnc(-c3cc4ccccc4[nH]3)o2)cc1`, for which the Potency entry in assay [1] and in assay [2] was “inactive” in each case.
